DT40 TDP1 CPT: growth inhibition of DT40 Tdp1-/-;hTDP1 cells with camptothecin (screen for TDP1 inhibitors); 420,000 tested, 12% active; chicken DT40 Tdp1-/-;hTDP1 cells + 20 nM CPT, ATP luminescence, 48 h; AID 686979; Potency, µM (top dose mostly 46.2 µM), for the others: top-dose activity change, negative = growth inhibition, hits mostly inhibitors; note: potency is the fitted concentration of half-maximal effect; nearly all actives have a fitted effect of over 55% in size
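Chicken DT40 Tdp1-/- cells complemented with human TDP1, 400 cells/well, exposed to compounds plus 20 nM camptothecin for at least 48 h at 37 C; viability read as ATP content by CellTiter-Glo luminescence.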
HT1080 IDH1KD tx: kills HT-1080 cells with IDH1 knockdown; HT-1080 IDH1 knockdown viability, ATP luminescence, 48 h; Potency, µM (highest dose often 46.1 µM), for the others: at the top dose activity, negative = toxicity, usual class: cytotoxic; 360,000 tested, 2% active;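 note: potency is the fitted concentration of half-maximal effect; 0% = DMSO wells and -100% = cell-free medium wells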
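% activity derives from luminescence (CellTiter-Glo), normalised to DMSO and no-cell wells. HT-1080-IDH1KD cells, 750/well, had 48 h compound exposure at 37 °C.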
IL-1B inflam inh: inhibitors of inflammasome signaling (IL-1 beta secretion); THP-1 LPS/ATP IL-1B secretion, AlphaLISA, 16 h; hits give low values; activity change, % at 57.5 µM; 360,000 tested, 4.7% active; in the data active = activity change below about -50%; inconclusive = mostly about -30% to -49%
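Secreted IL-1B measured by AlphaLISA bead assay after 16 h compound exposure of THP-1 cells; compounds (final up to 57.5 uM) added 1 h before LPS (250 ng/mL) and ATP (1.25 mM) stimulation; lower signal means less secretion.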
12-LOX inh: ALOX12 (human) lipoxygenase inhibition; purified 12hLO, xylenol orange hydroperoxide absorbance; Potency, µM (titrated, usually from 108 µM), for inactives: at the top dose activity change, negative = inhibition, most hits filed as inhibitors; 580,000 tested, 1.1% active; AID 1671190; note: potency is the fitted concentration of half-maximal effect
Target sequence (P18054 whole entry, looked up): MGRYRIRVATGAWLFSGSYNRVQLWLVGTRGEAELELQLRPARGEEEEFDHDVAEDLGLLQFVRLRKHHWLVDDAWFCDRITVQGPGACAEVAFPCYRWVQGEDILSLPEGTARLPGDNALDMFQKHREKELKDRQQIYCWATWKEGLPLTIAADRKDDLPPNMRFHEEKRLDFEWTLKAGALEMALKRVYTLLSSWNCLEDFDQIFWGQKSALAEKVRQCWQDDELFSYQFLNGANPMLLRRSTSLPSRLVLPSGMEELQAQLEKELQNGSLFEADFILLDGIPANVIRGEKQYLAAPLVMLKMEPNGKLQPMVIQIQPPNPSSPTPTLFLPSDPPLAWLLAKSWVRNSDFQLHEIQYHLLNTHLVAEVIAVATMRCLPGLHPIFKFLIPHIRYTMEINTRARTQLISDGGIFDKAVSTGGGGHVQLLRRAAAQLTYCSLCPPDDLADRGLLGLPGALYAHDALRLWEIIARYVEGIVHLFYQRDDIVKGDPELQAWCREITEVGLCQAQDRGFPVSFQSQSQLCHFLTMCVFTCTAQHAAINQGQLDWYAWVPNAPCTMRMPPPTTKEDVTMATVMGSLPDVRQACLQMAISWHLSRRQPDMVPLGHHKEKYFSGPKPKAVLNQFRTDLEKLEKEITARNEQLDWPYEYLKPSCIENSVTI
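Purified human 12hLO (150 nM final) in 25 mM Hepes, 0.01% Triton X-100, pH 7.0 was preincubated 15 min at room temperature with compound. Then 40 uM arachidonic acid was added, 30 min. Hydroperoxide was read by Fe-XO absorbance ratio 573/405 nm.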
TDP1 cell noCPT: qHTS for Inhibitors of human tyrosyl-DNA phosphodiesterase 1 (TDP1): qHTS in cells in absence of CPT. AID 686978, 2013. 420,000 tested, 15% active. Potency, µM (series often up to 46.2 µM), inactives show at the top dose activity change, negative = growth inhibition, actives largely listed as inhibitors. DT40 Tdp1-/- hTDP1 cells, no CPT, ATP luminescence, 48 h; note: potency is the fitted concentration of half-maximal effect; nearly all actives have a fitted effect of over 55% in size
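DT40 Tdp1-/-;hTDP1 cells, no CPT (DMSO vehicle only), 400 cells/well; compounds pin-transferred; ≥48 hr, 37 °C; CellTiter-Glo 30 min RT dark, luminescence read.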
HT1080NT lethal: kills 2HG-producing HT-1080-NT fibrosarcoma cells; HT-1080-NT fibrosarcoma viability, CellTiter-Glo ATP luminescence, 48 h; Potency, µM (titrated, usually from 46.1 µM), for inactives: at the top dose activity, negative = less viability, hits mostly cytotoxic; 360,000 tested, 1.6% active;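 note: NT is the 2HG producing partner of a matched IDH1 knockdown line; potency is the fitted concentration of half-maximal effect; 0% = DMSO-treated cells and -100% = media-only wells without cells; nearly all actives have a fitted effect of over 55% in size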
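HT-1080-NT; 750 cells/well; 5% FBS RPMI; 48 h compound, 37 degrees C; CellTiter-Glo luminescence; curve fitting and curve-class assignment.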
* marks the source's active call; other numbers are inactive results; ? = inconclusive; · = not tested or not shown; [ ] = remark or other dose. The entries come from a sample that favours hits as a whole. Unless noted, calls come from the whole dose curve; as a rule, active = well fitted curve in the direction sought with a large enough effect; inconclusive = small, poorly fitted or top-dose-only effect, or another doubt; inactive = no such curve, though single readings can be large; an effect the other way counts as inactive or inconclusive. Unless noted, % is set by controls: 0 for no effect and ±100 for the full control effect.

SMILES | DT40 TDP1 CPT | HT1080 IDH1KD tx | IL-1B inflam inh | 12-LOX inh | TDP1 cell noCPT | HT1080NT lethal
N#Cc1ccc(C(=O)/C=C/c2ccsc2)cc1 | · | · | · | 3% | · | ·
CCOc1ccccc1C(C(=O)NC1CCCC1)N(C(=O)c1csnn1)C1CC1 (stereo not given) | -6% | -3% | 2 | 1% | ? | 2%
CCCCNC(=O)COC(=O)c1cc(-c2cccs2)nc2ccccc12 | · | · | · | -2% | · | ·
C=CCNC(=S)Nc1ccc(C)c(S(=O)(=O)N2CCCCC2)c1 | -24% | 1% | 0 | -21% | -10% | 0%
O=C(c1ccc2c(c1)OCO2)N1CCn2c(nnc2-c2ccncc2)C1 | · | · | · | -1%[6.33 µM] | · | ·
CCOC(=O)c1c(S(=O)(=O)N2CCCC(C(=O)N3CCN(c4ccc(F)cc4)CC3)C2)c(C)n(C)c1C (stereo not given) | 23µM* | · | · | -21% | ? | ·
Cc1noc(C)c1CC(=O)N(C)C1CCc2nn(CC3CC3)c(=O)n2CC1 (stereo not given) | · | · | · | 53% | · | ·
CC(=O)Nc1ccccc1C(=O)C(=O)Nc1cccc(Br)c1 | -28% | -22% | -1 | 1% | 18µM* | -24%
CC(=O)C1(C)N(O)C(C)C(c2cccs2)=[N+]1[O-] (stereo not given) | · | · | · | -2% | · | ·
CCOC(=O)C1C(C(=O)OC)=C(c2ccc(OC)cc2)c2ccccc2N1S(=O)(=O)C(F)(F)F (stereo not given) | ? | -1% | -20 | ? | 16µM* | 3%
CCn1nnnc1SCC(=O)Nc1cccc(NC(C)=O)c1 | -22% | 10% | 0 | ? | -17% | -6%
COc1ccc(Cc2nnc(SCC(=O)Nc3c(C)cccc3C)[nH]c2=O)cc1 | ? | 0% | 7 | ? | 9.2µM* | -5%
COc1ccccc1NC(=O)c1ccc(C)c(S(=O)(=O)N2CCCCC2)c1 | ? | ? | -19 | 11% | 26µM* | -8%
Cc1cc(=O)n(CC(=O)Nc2cc(Cl)ccc2C)c(-c2ccc(F)cc2)n1 | · | · | · | -2% | · | ·
C[n+]1cccc2c(Br)ccc([O-])c21 | 9% | 0% | -3 | 16% | -26% | -2%
Cc1nc(-c2ccc(S(=O)(=O)N3CCN(c4ccc(F)cc4)CC3)cc2)co1 | ? | · | · | -14% | ? | ·
Cc1cccc(N(C)C(CNS(=O)(=O)c2ccccc2)c2ccccc2)c1 (stereo not given) | 16µM* | · | · | -16% | ? | ·
O=C(CN1CCN(c2ccccn2)CC1)Nc1ccccc1 | -9% | 21% | -19 | 0% | -6% | 14%
CCOC(=O)c1sc(NC(=O)Nc2cccc(Cl)c2)cc1C | 10µM* | ? | -76* | -16% | 9.2µM* | ?
CC1(OC(=O)C2CCCC2)C(=O)C=C2C=C(c3ccsc3)N(Cc3ccccc3)C=C2C1=O (stereo not given) | ? | -7% | 25 | -17% | 18µM* | -2%
Cc1cc(=O)[nH]c(N/N=C/c2ccc(C)o2)n1 | -19% | 23% | 20 | 15% | -16% | 9%
CN1C[C@@H](NC(=O)c2ccc(C#N)cc2)C[C@H]1c1nc(-c2cncnc2)no1 | · | · | · | 4%[176 µM] | · | ·
COc1ccc(CNC(=O)CCC(=O)N2CC3CCCN3c3ccccc32)c(OC)c1 (stereo not given) | 18µM* | · | · | -23% | 21µM* | ·
CC(=O)c1c(C)oc2ccc(N(C(C)=O)S(=O)(=O)c3ccc(Br)cc3)cc12 | ? | -18% | -1 | 9% | ? | -19%
O=C(C[C@@H]1O[C@H](CNC(=O)Nc2ccccc2)[C@@H](O)[C@H]1O)NCc1cccnc1 | · | · | · | 55%[176 µM] | · | ·
SMILES | DT40 TDP1 CPT | HT1080 IDH1KD tx | IL-1B inflam inh | 12-LOX inh | TDP1 cell noCPT | HT1080NT lethal
Cc1ccc(-n2ncc3c(=O)n(CC(=O)NCc4ccco4)cnc32)cc1 | ? | -30% | 21 | -16% | 23µM* | -24%
Cc1ccc(CSc2nc3cccnc3n2Cc2ccc(C(=O)NCCc3ccccc3)cc2)cc1 | -15% | · | · | -17% | -7% | ·
COc1ccc(CCNC(=O)Cn2ccc3cc(S(=O)(=O)N4CCCCC4)ccc32)cc1OC | ? | · | · | -25% | ? | ·
CCOc1ccc(C(=O)/C=C/c2cc(OC)c(OC)c(OC)c2)cc1 | 10µM* | 16µM* | -94* | -3% | 8.2µM* | ?
CN1CC(COCc2ccccc2)Oc2ccccc2S1(=O)=O (stereo not given) | ? | 2% | 20 | ? | -23% | -2%
CN(CC1CCCO1)S(=O)(=O)c1ccc(C(=O)Nc2nc(-c3ccccn3)cs2)cc1 (stereo not given) | 1.5µM* | ? | 140 | · | 1.8µM* | ?
NC(=O)C1=C(c2ccccc2)c2ccccc2C1=O | 2.9µM* | ? | -102* | ? | 5.2µM* | -21%
CC(=O)n1cc([C@@H]2C=C(C(=O)NCc3ccccc3)O[C@H](OCc3ccc(CO)cc3)C2)c2ccccc21 | 7.3µM* | -22% | ? | -8% | 9.2µM* | -24%
Cc1ccc(NC(=S)NCc2ccc(F)cc2)cc1 | ? | -2% | -4 | 10% | 26µM* | -3%
Cc1cccc(CSCc2ccc(C(=O)NCCc3ccccc3)o2)c1 | ? | · | · | -25% | 13µM* | ·
c1ccc(CNc2nc(-c3ccccc3)nc3ccccc23)cc1 | -18% | ? | -89* | 22% | -20% | -27%
COc1nc(NCCc2ccc(OC)c(OC)c2)nc(Nc2ccccc2)n1 | 15µM* | -5% | -81* | ? | ? | -2%
COc1cc(C(=O)Nc2ccc(Br)cc2C(=O)c2cc(OC)c(OC)c(OC)c2)cc(OC)c1OC | 13µM* | ? | 29 | 21% | 3.7µM* | ?
COCCNC(=O)[C@H]1C[C@H](Oc2ccccc2)CN1C(=O)NC1CCCCC1 | · | · | · | 43% | · | ·
O=c1oc2ccccc2cc1-c1csc(Cc2nc(-c3ccc(Cl)cc3)cs2)n1 | ? | -11% | 8 | 8% | 26µM* | 1%
Cc1ccc(C)c(OCCCN2CCNCC2)c1 | -8% | 2% | -7 | ? | 1% | 2%
O=C(NCc1ccco1)C1CCN(c2nc3ccccc3n2Cc2ccccc2F)CC1 | 16µM* | -9% | ? | ? | ? | 11%

High-throughput results as filed in PubChem BioAssay.
